Measured values reported in PubChem BioAssay (NCI).
About 79,000 compounds went through this panel and 15% of them were active in at least one assay; those are over-represented in the sample as a whole. No stated cut-off is given here; in the data, active means growth inhibition above about 70%; inactive means the rest.

Tests used:
[1] = NCI Yeast Anticancer Drug Screen. Data for the rad50 strain (AID 155);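 further: 0% = growth of vehicle-only cultures of the same strain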; conditions: S. cerevisiae rad50 strain growth inhibition; at 50.0 µM; hits give high values
In short: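 Cells are treated with compound, grown, and their growth is then scored against vehicle-only cultures of the same repair-deficient yeast strain.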

[2] = NCI Yeast Anticancer Drug Screen. Data for the mec2-1 strain (AID 157); conditions: S. cerevisiae mec2-1 strain, at 50.0 µM, hits give high values
In short: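 Yeast mec2-1 mutant treated with compound. Readout: growth inhibition vs vehicle controls.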

[3] = NCI Yeast Anticancer Drug Screen. Data for the sgs1 mgt1 strain (AID 161);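 further: 0% = growth of cultures given vehicle only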; conditions: S. cerevisiae sgs1 mgt1 strain, at 50.0 µM, hits give high values
In short: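 Test agents were incubated with a DNA-repair-mutant yeast strain. Growth was then read and compared against vehicle-treated controls.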

[4] = NCI Yeast Anticancer Drug Screen. Data for the cln2 rad14 strain (AID 165);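 further: 0% = growth equal to vehicle treated cultures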; conditions: S. cerevisiae cln2 rad14 strain, at 50.0 µM, hits give high values
In short: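 cln2 rad14 yeast strain; compound exposure; growth inhibition read vs vehicle controls.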

[5] = NCI Yeast Anticancer Drug Screen. Data for the bub3 strain (AID 167); conditions: S. cerevisiae bub3 mutant strain, at 50.0 µM, hits give high values
In short: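 Part of a panel of yeast mutants defective in DNA damage repair or cell cycle regulation. Each strain is grown with compound, and inhibition is calculated relative to solvent-treated cultures.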

[6] = NCI Yeast Anticancer Drug Screen. Data for the mlh1 rad18 strain (AID 175); conditions: S. cerevisiae mlh1 rad18 strain growth inhibition; at 50.0 µM; hits give high values
In short: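 Yeast w/ defined DNA-repair lesions; compound exposure; growth vs vehicle controls → % inhibition.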

Measured: growth inhibition

CCOC(=O)C(C)(C)Oc1ccc2c(C)c(-c3ccc(Cl)cc3)c(=O)oc2c1
inactive: [1] -1.7% | [2] -26.4% | [3] -1.25% | [4] -41.2% | [5] -47.6% | [6] -10.9%

COc1cc(N(CCC#N)CCC#N)ccc1/C(N=Nc1ccccc1)=N/NC(=O)c1cc(Br)ccc1O
inactive: [1] 31.4% | [2] 37.1% | [3] 44.2% | [4] 3.3% | [5] 35.9% | [6] 21.4%

CC(=O)Oc1cc(Oc2c(OC(C)=O)cc(Oc3c(OC(C)=O)cc(OC(C)=O)c(OC(C)=O)c3OC(C)=O)cc2OC(C)=O)cc(OC(C)=O)c1OC(C)=O
inactive: [1] 6.15% | [2] 3.1% | [3] 13.2% | [4] 4.5% | [5] 15.4% | [6] 10.4%

O=C(CCCO)c1nc2ccccc2s1
inactive: [1] -2.5% | [2] 12.9% | [3] 2.8% | [4] -8.55% | [5] 11.8% | [6] 4.7%

CC1=CC(O/C=C2\C(=O)OC3C=CCC23)OC1=O (configuration not stated)
inactive: [1] -1.6% | [2] -32% | [3] 17.4% | [4] 4.05% | [5] -11.6% | [6] 0.55%

CCCCCCCCCCCCCCCCCCCCCC(C)C
inactive: [1] -8% | [2] 0.8% | [3] -10.9% | [4] -8.6% | [5] -7.55% | [6] -31.4%

CN(CCSCC(N)C(=O)O)CCSCC(N)C(=O)O (configuration not stated)
inactive: [1] 5% | [2] 11.2% | [3] 0.7% | [4] 29.4% | [5] -58% | [6] 28.6%

COc1ccc(Cl)cc1NC(=O)c1cccc([N+](=O)[O-])c1
inactive: [1] -2.45% | [2] 0.7% | [3] 12.9% | [4] -13.9% | [5] 16.9% | [6] -1.25%

O=P(c1ccccc1)(c1ccccc1)c1ccccc1OCCCO
inactive: [1] 8.3% | [2] 3.2% | [3] 4.35% | [4] 24.8% | [5] 4.4% | [6] 3.15%

NC1CC(=O)c2sccc21 (configuration not stated)
inactive: [1] 9.8% | [2] 2.15% | [3] 16.8% | [4] 9.2% | [5] 17.8% | [6] 1.25%

CCCCC1NC(=O)OC1=O (configuration not stated)
inactive: [1] -23.6% | [2] -31.4% | [3] -11.2% | [4] 1.9% | [5] -20.2% | [6] -33.4%

CC(=O)NC(CCc1ccccc1)C(=O)O (configuration not stated)
inactive: [1] 16.1% | [2] 32.4% | [3] 0.9% | [4] 24.9% | [5] 40.8% | [6] 13.8%

O=C(NO)c1c(F)c(F)c(C(=O)NO)c(F)c1F
inactive: [1] -2.5% | [2] 7.05% | [3] 4% | [4] 11% | [5] 9.65% | [6] 2.1%

CCSc1n[nH]c(=O)nc1NN
inactive: [1] -0.35% | [2] -3.85% | [3] -28.4% | [4] -60% | [5] -19.2% | [6] -2.75%

Nc1cc(=O)c2n[nH]nc2[nH]1
inactive: [1] -29.9% | [2] 0.7% | [3] -17.1% | [4] -21.6% | [5] -14.3% | [6] -16.9%

COc1ccc(Cl)cc1Cl
inactive: [1] 6.8% | [2] -6.45% | [3] -98% | [4] 14.2% | [5] 14.1% | [6] 26.6%

O=Cc1ccc(-c2cccc([N+](=O)[O-])c2)s1
inactive: [1] 4.9% | [2] 6.1% | [3] -14.1% | [4] 19.9% | [5] 6.1% | [6] 1.85%

[O-][n+]1ccncc1Cl
inactive: [1] -1.15% | [2] -0.65% | [3] -2.75% | [4] 0.55% | [5] 18.6% | [6] 7.05%

CC1(c2ccncc2)NC(=O)NC1=O (configuration not stated)
inactive: [1] 31.9% | [2] -12.6% | [3] 10.3% | [4] 1.4% | [5] -5.8% | [6] 18.6%

O=C(NNc1nc(CCl)cs1)c1ccccc1Cl
inactive: [1] -0.15% | [2] -31.6% | [3] 4.75% | [4] 7.35% | [5] -11.1% | [6] -11.6%

CCN(CC)Cc1cc(OC)c(OC)c(OC)c1
inactive: [1] -8.3% | [2] -14.5% | [3] -6.6% | [4] -50.9% | [5] 7% | [6] -18.1%

CC(=O)OCC1OC(SC2=NC(=O)CS2)C(OC(C)=O)C(OC(C)=O)C1OC(C)=O (configuration not stated)
inactive: [1] 3.3% | [2] -1.8% | [3] 1.45% | [4] -6.6% | [5] -8.85% | [6] 17.4%

O=C1c2ccccc2C(=O)N1CNc1cccc(NCN2C(=O)c3ccccc3C2=O)n1
inactive: [1] -35.8% | [2] -22.1% | [3] -23.1% | [4] 13.4% | [5] -6.5% | [6] -34.8%

O=C1NC(c2ccccc2)(c2ccccc2)C(=O)N1CNc1ccccn1
inactive: [1] -0.4% | [2] -14.8% | [3] -31.8% | [4] 8.95% | [5] -8.3% | [6] 29.6%

CC(NC(=O)Nc1ccccc1Cl)c1ccccc1 (configuration not stated)
inactive: [1] -2.05% | [2] 17.6% | [3] 1.5% | [4] -10.8% | [5] 34% | [6] 11.1%

CCOC(=O)CN(C)C#N
inactive: [1] -16.9% | [2] -33.3% | [3] -44% | [4] -5.3% | [5] -31.6% | [6] -2.15%

CCC(=O)NCCCCCN1CCCCC1
inactive: [1] 8.55% | [2] 5.35% | [3] 9.75% | [4] -15.6% | [5] -1.1% | [6] 9.05%

COC(=O)c1cc(C(=O)OC)c(C(=O)OC)cc1C(=O)OC
inactive: [1] -1.35% | [2] -1.25% | [3] 15.8% | [4] -37.8% | [5] 4.2% | [6] 22.1%

Cn1c2ccccc2c2nnc(N/N=C/c3cccnc3)nc21
inactive: [1] -39.1% | [2] -36.5% | [3] -17.4% | [4] -44.6% | [5] -5.05% | [6] -5.7%

COC(=O)Nc1cccc(NC(=O)C(=O)O)c1
inactive: [1] -0.1% | [2] 3.75% | [3] -0.95% | [4] -29.4% | [5] -4.7% | [6] -0.9%

COc1ccc(C(O)(CCN2CCOCC2)c2ccc3c(c2)OCO3)cc1 (configuration not stated)
inactive: [1] -8.4% | [2] 9.2% | [3] -7.7% | [4] -47.4% | [5] 8.6% | [6] -0.3%

CCOC(=O)CSc1ncnc2nc[nH]c12
inactive: [1] 31.2% | [2] -9.35% | [3] -6% | [4] 6.25% | [5] 17% | [6] 9.75%

O=C(CCc1cc(-c2ccccc2)nc(=S)[nH]1)Nc1ccccc1[N+](=O)[O-]
inactive: [1] 10% | [2] -8.05% | [3] 9% | [4] 29.6% | [5] 15.5% | [6] 7.25%

COc1cc(NCC(C#N)C#N)ccc1N=Nc1ccc([N+](=O)[O-])cc1
inactive: [1] 25.9% | [2] 26.4% | [3] 10.5% | [4] 18.8% | [5] 12.7% | [6] 48.9%

COc1ccc2c(c1)OC[C@@H]1c3cc(O)c(OCc4ccccc4)cc3O[C@]21C
inactive: [1] 9.9% | [2] 40.8% | [3] 10.3% | [4] 53.5% | [5] 21.7% | [6] -26%

COC(=O)C1=NC(=S)N=C(C(=O)OC)C1(C)C(=O)c1ccc(Cl)cc1
inactive: [1] -2.55% | [2] 2.65% | [3] -14.9% | [4] 17.2% | [5] 2.75% | [6] 4.35%

Cc1ccc(C(=O)c2c(C)cccc2C(=O)O)c(C)c1
inactive: [1] -0.95% | [2] -2.1% | [3] 8.45% | [4] 12.6% | [5] -3.85% | [6] 29.4%
